Consider 25 compounds from PubChem BioAssay (Tox21).

Inconclusive results are not listed. Active and inactive are the calls of the source. Unless noted, the call rests on the fitted dose curve; in most records, active means well fitted curve in the direction sought with a large enough effect in the repeat runs; inconclusive means weak or mixed curves; inactive means no such curve, though single readings can be large; an effect the other way counts as inactive or inconclusive.

Test [1] in a line: qHTS assay to identify aromatase inhibitors - cell viability counter screen (AID 743084;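 further: cells stimulated with testosterone during compound exposure; nearly all actives have a fitted effect of over 55% in size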; further: potency means the concentration at half of the fitted maximal effect). (qHTS replaces the single test concentration by a dilution series.)
A short description of test [2]: qHTS assay to identify small molecule that activate the aryl hydrocarbon receptor (AhR) signaling pathway - cell viability counter screen (AID 743086). Further: nearly all actives have a fitted effect of over 45% in size. Further: potency means the concentration at half of the fitted maximal effect. The method in brief: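 HepG2-AhR-luc (HG2L7.5c1) cells, 4000/well, treated 24 h at 37 C with compound; viability measured as CellTiter-Fluor fluorescence after 30 min in the same wells as the luciferase read.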
Test [3] deals with Peroxisome proliferator-activated receptor gamma (Homo sapiens) (UniProt P37231). Put plainly: qHTS assay to identify small molecule agonists of the peroxisome proliferator-activated receptor gamma (PPARg) signaling pathway (AID 743094; active means well fitted activation curve with a large enough effect in the signal ratio in the repeat runs, not every such curve was filed as active; the % refers to the signal ratio). The method in brief: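 Cell-based bla reporter, HEK293H background, PPARg-driven UAS. Pre-incubation 5 h, 37C, 5% CO2. Compound 17 h, 37C. Substrate 1 h RT; fluorescence.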

Test [4] can be described thus: qHTS assay to identify small molecule antagonists of the peroxisome proliferator-activated receptor gamma (PPARg) signaling pathway - cell viability counter screen (AID 743194). Further: nearly all actives have a fitted effect of over 55% in size. Further: potency means the concentration at half of the fitted maximal effect. The method in brief: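 Cytotoxicity counter screen in PPARg-bla HEK293H cells, same wells as reporter assay. Compounds plus 50 nM rosiglitazone (final) for 17 h at 37 C, then viability read by CellTiter-Glo luminescence.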

A short description of test [5]: qHTS assay for small molecule agonists of the antioxidant response element (ARE) signaling pathway - cell viability counter screen (AID 743203; calls by dose curve; further: nearly all actives have a fitted effect of over 55% in size; further: potency means the concentration at half of the fitted maximal effect). The method in brief: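 Measured in the same wells as the beta-lactamase ARE reporter, this read-out is CellTiter-Glo luminescence from HepG2 ARE-bla cells given compounds for 16 hrs.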
A short description of test [6]: qHTS assay for small molecule activators of the heat shock response signaling pathway - cell viability counter screen (AID 743209). Further: nearly all actives have a fitted effect of over 50% in size. Further: potency means the concentration at half of the fitted maximal effect. The method in brief:
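Same-well multiplex: after 2.5 h room-temperature incubation with LiveBLAzer B/G substrate and fluorescence reading, CellTiter-Glo reagent was added to HSE-bla HeLa cells that had received compound for 5 h at 37 C; luminescence read after 30 min.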

In test [7] the target is Peroxisome proliferator-activated receptor gamma (Homo sapiens) (UniProt P37231). The experiment in a line: qHTS assay to identify small molecule antagonists of the peroxisome proliferator-activated receptor gamma (PPARg) signaling pathway (AID 743191; calls by dose curve; further: series mostly up to about 63 µM; nearly all actives have a fitted effect of over 30% in size). The procedure, abridged:
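GeneBLAzer PPARg UAS-bla HEK293H cells, 5 h post-plating, exposed to compounds 17 h at 37C. LiveBLAzer B/G FRET substrate added for 1 h at room temperature; beta-lactamase reporter read by fluorescence intensity.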

Test [8] is described as follows: qHTS assay for small molecule activators of the heat shock response signaling pathway (AID 743210; active means well fitted activation curve with a large enough effect in the signal ratio in the repeat runs, with a control signal flat, not every such curve was filed as active; the % refers to the signal ratio; further: series mostly up to about 63 µM). The method in brief: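 Beta-lactamase reporter read-out: FRET substrate fluorescence after 2.5 h at RT, following 5 h compound treatment at 37 C of HeLa cells carrying HSE-driven bla reporter; quantitative HTS format.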
Test [9] has as its target Aryl hydrocarbon receptor (Homo sapiens) (UniProt P35869). Put plainly: qHTS assay to identify small molecule that activate the aryl hydrocarbon receptor (AhR) signaling pathway (AID 743085).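 Further: HG2L7.5c1 human HepG2 liver cells with stably integrated DRE-driven firefly reporter; series mostly up to about 70 µM; nearly all actives have a fitted effect of over 15% in size.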 The method in brief: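 Measured in HG2L7.5c1 cells: CellTiter-Fluor signal (30 min incubation, 37C) for viability, then luciferase luminescence (30 min, room temperature). Compound contact time was 24 h at 37C, following a 5 h pre-incubation.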

Aryl hydrocarbon receptor (Homo sapiens), sequence (P35869 whole entry, looked up): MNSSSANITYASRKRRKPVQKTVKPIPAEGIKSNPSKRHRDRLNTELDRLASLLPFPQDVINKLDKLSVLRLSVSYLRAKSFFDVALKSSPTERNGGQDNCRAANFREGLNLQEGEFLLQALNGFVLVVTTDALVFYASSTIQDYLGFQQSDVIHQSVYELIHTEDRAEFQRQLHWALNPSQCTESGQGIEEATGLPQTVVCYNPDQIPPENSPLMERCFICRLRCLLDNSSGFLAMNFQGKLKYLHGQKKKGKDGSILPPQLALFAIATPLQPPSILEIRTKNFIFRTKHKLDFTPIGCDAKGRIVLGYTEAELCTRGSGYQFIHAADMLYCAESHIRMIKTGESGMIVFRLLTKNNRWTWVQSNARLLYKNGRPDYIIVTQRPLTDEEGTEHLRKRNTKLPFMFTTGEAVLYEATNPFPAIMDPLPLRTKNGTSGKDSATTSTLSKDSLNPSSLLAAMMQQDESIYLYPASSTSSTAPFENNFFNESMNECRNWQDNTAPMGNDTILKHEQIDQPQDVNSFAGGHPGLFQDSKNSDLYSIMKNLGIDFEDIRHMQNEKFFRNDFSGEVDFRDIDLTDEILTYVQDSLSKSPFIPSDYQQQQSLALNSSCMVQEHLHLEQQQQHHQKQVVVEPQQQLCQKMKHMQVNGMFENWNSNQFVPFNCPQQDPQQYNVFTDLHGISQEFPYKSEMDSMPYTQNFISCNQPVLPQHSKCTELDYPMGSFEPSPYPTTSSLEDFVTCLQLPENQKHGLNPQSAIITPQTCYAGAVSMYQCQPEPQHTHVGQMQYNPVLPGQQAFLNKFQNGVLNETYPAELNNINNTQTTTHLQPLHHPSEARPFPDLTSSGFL
Peroxisome proliferator-activated receptor gamma (Homo sapiens), sequence (P37231 whole entry, looked up): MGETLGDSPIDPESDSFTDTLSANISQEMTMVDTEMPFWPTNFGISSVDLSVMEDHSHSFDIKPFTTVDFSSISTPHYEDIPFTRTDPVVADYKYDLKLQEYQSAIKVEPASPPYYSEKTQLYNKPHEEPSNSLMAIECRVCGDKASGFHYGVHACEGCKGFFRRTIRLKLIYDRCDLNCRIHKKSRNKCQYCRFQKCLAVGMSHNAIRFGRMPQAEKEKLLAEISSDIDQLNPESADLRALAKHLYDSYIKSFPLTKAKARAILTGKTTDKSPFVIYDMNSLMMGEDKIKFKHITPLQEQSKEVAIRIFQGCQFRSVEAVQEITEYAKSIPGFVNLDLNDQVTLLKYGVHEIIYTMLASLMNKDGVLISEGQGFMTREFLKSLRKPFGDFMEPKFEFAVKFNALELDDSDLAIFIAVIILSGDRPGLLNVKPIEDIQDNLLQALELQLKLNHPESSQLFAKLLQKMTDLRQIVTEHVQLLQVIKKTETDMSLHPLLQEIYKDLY

On to `CC(C)(O/N=C(\C(=O)N[C@@H]1C(=O)N2C(C(=O)[O-])=C(C[n+]3ccccc3)CS[C@H]12)c1csc(N)n1)C(=O)O`, for which the Potency result in test [1], in test [2] and in [3] was “inactive” throughout.

For the compound `C[C@@H]1C[C@H]2[C@@H]3C[C@H](F)C4=CC(=O)C=C[C@]4(C)[C@@]3(Cl)[C@@H](O)C[C@]2(C)[C@H]1C(=O)COC(=O)C(C)(C)C`, the Potency result in [1], in [2] and in [3] was “inactive” in each case.

Regarding `CC(C)[N+]1(C)[C@@H]2CC[C@H]1CC(OC(=O)C(CO)c1ccccc1)C2` (stereo partly drawn), the Potency entry in [1], in test [2] and in test [3] was “inactive” throughout.

Take `CCCCCN=C(N)N/N=C/c1c[nH]c2ccc(OC)cc12`: the Potency result in test [1], in test [2] and in test [3] was “inactive” in each case. Further, the Potency in test [4] is 13.3 µM (active); in test [5], 10.6 µM (active); in [6], 29.8 µM (active).

`CC(C)CCC[C@@H](C)[C@H]1CC[C@H]2[C@@H]3CC[C@@H]4C[C@H](O)CC[C@]4(C)[C@H]3CC[C@]12C`: the Potency entry in [1], in test [2] and in [3] was “inactive” in each case.

As for `N[C@@H](Cc1cnc[nH]1)C(=O)O`, the Potency entry in [1], in test [2] and in [3] was “inactive” each time.

On to `C1CCc2nnnn2CC1`, for which the Potency entry in test [1], in test [2] and in [3] was “inactive” throughout.

`O=C(O)COc1ccccc1/C=N/NC(=O)c1ccncc1`: the Potency entry in test [1], in test [2] and in test [3] was “inactive” in each case.

Turning to `CCC(O)c1ccccc1` (stereo not drawn), the Potency entry in test [1], in [2] and in test [3] was “inactive” throughout.

Consider `Oc1ccc(Cl)cc1C1CCCC1`, for which the Potency entry in test [1], in [2], in [3], in [7], in test [4] and in test [6] was “inactive” throughout. Besides, the compound was classed as inactive in test [8].

For `CCc1cn([C@H]2C[C@H](O)[C@@H](CO)O2)c(=O)[nH]c1=O`, the Potency entry in [1], in test [2] and in [3] was “inactive” in each case.

As for `Cc1cc(Br)ccc1NC(=O)CCl`, the Potency in test [1] was 13.7 µM (active); in test [2], 54.5 µM (active); in test [4], 7.76 µM (active); in test [5] it was 54.5 µM (active); in test [6], 12.3 µM (active).

For the compound `NC(N)=NCCCCN=C(N)N`, the Potency result in test [1], in [2] and in [3] was “inactive” throughout.

As for `N=C(N)c1ccc(/C=C/c2ccc(C(=N)N)cc2O)cc1`, the Potency result in test [1] and in test [3] was “inactive” each time.

Consider `CCCCCCCCCCCCN1CCCC1=O`, for which the Potency result in [1], in test [2] and in test [3] was “inactive” throughout. Further, the figures for the Potency in test [4], in test [5] and in test [6] were 54.9 µM (active), 61.1 µM (active) and 21.9 µM (active), respectively.

With `NC(=O)[C@@H]1C[C@]2(NC(=O)NC2=O)c2cc(F)ccc2O1`, the Potency result in test [1], in [2] and in test [3] was “inactive” each time.

As to `CCCCCCCCOC(=O)c1cc(O)c(O)c(O)c1`, the Potency was 54.5 µM (active) in [1], 34.7 µM (active) in [4] and 54.5 µM (active) in test [5].

Take `CCC(C)(C)c1ccc(CC(C)CN2C[C@@H](C)O[C@@H](C)C2)cc1` (stereo partly drawn): the Potency entry in [2], in [7], in test [5] and in test [6] was “inactive” each time. The compound was called inactive in [8].

For the compound `CCN(CC)C(=O)c1cccnc1`, the Potency result in test [2] is “inactive”.

As for `O=C1OC(O)C(C(Cl)Cl)=C1Cl` (stereo not drawn), the Potency result in test [9] and in [5] was “inactive” throughout.

As for `CCN(CC)C(=O)[C@]1(c2ccccc2)C[C@@H]1CN`, the Potency entry in test [2] is “inactive”.

Regarding `O=C(CCN1CCC(c2ccccc2)C1)c1ccc2c(c1)OCCO2` (stereo not drawn), the Potency result in test [9], in test [2], in test [3], in test [4] and in [5] was “inactive” in each case. For the same compound, the Potency in test [6] was 13.3 µM (active).

For the compound `CCCn1c(=O)[nH]c(=O)c2[nH]cnc21`, in [2], the Potency entry was “inactive”.

For the compound `COc1cc2c(c(OC)c1OC)-c1c(cc3c(c1OC)OCO3)C[C@@H](C)[C@](C)(O)C2`, the Potency in [2] was 29.8 µM (active). Moreover, the Potency result in test [3] is “inactive”.

Turning to `CC(Cc1ccc(O)c(O)c1)C(C)Cc1ccc(O)c(O)c1` (stereo not drawn), the Potency entry in test [9] and in test [6] was “inactive” each time. The Potency in [5] was 61.1 µM (active).
